These results are taken from PubChem BioAssay (Tox21).

Records with an inconclusive call do not appear. A number with no mark means an inactive call. Activity calls are given as the source filed them. Calls follow the shape of the dose curve; as a rule, active = well fitted activation curve with a large enough effect in the signal ratio in the repeat runs (not every such curve was filed as active); inconclusive = weak or mixed curves; inactive = flat fitted curve, though single readings scatter; the % refers to the signal ratio.
% is scaled to controls: 0 for no effect and ±100 for the full control effect.

This assay is described as follows: qHTS assay to identify small molecule agonists of H2AX (AID 1224845). The settings on record: CHO-K1 phospho-H2AX Ser139 HTRF, 3 h; series mostly up to 154 µM. The source says: National Center for Advancing Translational Sciences [NCATS]
NIH Chemical Genomics Center [NCGC]
U.S. Environmental Protection Agency [EPA]
National Institutes of Environmental Health Sciences [NIEHS]
National Toxicology Program [NTP]
U.S. Food and Drug Administration [FDA]
HTRF phospho-H2AX (Ser139) assay (Cisbio Bioassays, US) enables the quantitative detection of the histone variant H2AX when phosphorylated on serine 139. When double-stranded DNA breaks, either by ionizing radiation or endogenous physiological processes, H2AX becomes phosphorylated at Ser139. This phospho-Ser139 serves as a sensitive biomarker for the detection of such breaks, localizing the site of DNA repair. So, HTRF phospho-H2AX Ser139 is a pertinent assay to study genome stability, the cell cycle, DNA repair, and it serves as a biomarker for cancer, and to understand aging. Wild type CHO-K1 cells were used to identify the inducers of Phospho-H2AX Ser 139 from the Tox21 10K compound collections.
Tox21 Assay Protocol Summary:
The CHO-K1 cells suspended in culture medium containing 10% FBS were dispensed at 1000 cells/ 3 ul/well in 1536-well white wall/solid bottom plates (Greiner Bio-One North America, NC) using a Multidrop Combi (Thermo Fisher Scientific Inc., Waltham, MA). After the assay plates were incubated at 37C overnight, 23 nl of compounds at 15 concentrations (from 5-48 columns) or positive control (from 1 to 4 columns) were transferred to the assay plates using a Pintool station (Wako, San Diego, CA) into each well resulting in a final DMSO concentration of 0.76%. After 3hr incubation at 37C, 1 uL/well Supplemented Lysis buffer (diluted 100 fold blocking reagent in lysis buffer) (HTRF Phospho-H2A.X (S139) Assay kit from Cisbio US Inc., Bedford, MA) was added using a Flying Reagent Dispenser (FRD) (Aurora Discovery, CA). After 10sec spin at 1000 rpm in a plate centrifuge, the assay plates were incubated at room temperature for 30 min. Then followed by the addition of 1 uL/well detection buffer (containing a mixture of two antibodies, one labeled with cryptate, Anti pH2AX (S139)-K and another labeled with d2, Anti H2AX-d2) using FRD. After incubation at room temperature for 24 hr, the time resolved fluorescence at excitation 320 nm and emissions at 665 nm and 620 nm was measured using an Envision plate reader (PerkinElmer, Waltham, MA).
For orientation: Quantitative high-throughput screening tests each substance at several concentrations.
Turning to `CC(C)(O)C(Cl)(Cl)Cl`, the outcome was inactive.

For `CC(C)(C)C(=O)C(Cl)Cl`, the outcome was inactive.

On to `O=C(NC(O)C(Cl)(Cl)Cl)NC(O)C(Cl)(Cl)Cl` (stereo not given), for which the call was inactive.

Regarding `Cc1ccc2cc(C)ccc2c1`, the outcome was inactive.

As to `CCNc1nc(NCC)nc(SC)n1`, the call was inactive.

Turning to `CCOc1cc(OP(=S)(OC)OC)nc(CC)n1`, the compound was classed as inactive.

For the compound `CC(=NC#N)N(C)Cc1ccc(Cl)nc1`, the call was inactive.

For the compound `ClC(Cl)(Cl)Cl`, the outcome was inactive.

Consider `CC#Cc1cc(C)nc(Nc2ccccc2)n1`, for which the call was inactive.

`CON(C)C(=O)Nc1ccc(Br)c(Cl)c1`: the compound was classed as inactive.

On to `COc1ccc2c(C(=O)c3ccc(Cl)cc3)c(C)n(CC(=O)O)c2c1`, for which the result was inactive.

For `CCOC1Oc2ccc(OS(C)(=O)=O)cc2C1(C)C` (stereo not given), the compound was called inactive.

For the compound `Cc1ccc(-c2nc3ccc(C)cn3c2CC(=O)N(C)C)cc1`, the compound was classed as inactive.

For `NC(=O)OCCCc1ccccc1`, the compound was classed as inactive.

In the case of `CC[C@H](N)c1ccccc1`, the compound was called inactive.

Take `ClCOCCl`: the outcome was inactive.

Consider `CCCCOC(C)=O`, for which the outcome was inactive.

Consider `CCC(C)(C#N)N=NC(C)(C#N)CC` (stereo not given), for which the compound was classed as inactive.

For the compound `COc1cccc([C@@]2(O)CCCC[C@@H]2CN(C)C)c1`, the compound was classed as inactive.

`CCN(CC)CCOC(=O)C(O)(c1ccccc1)c1ccccc1`: the compound was called inactive.

For the compound `CCOC(=O)c1ncn2c1CN(C)C(=O)c1c(I)cccc1-2`, the compound was classed as inactive.

For the compound `CCN[C@H](C)Cc1cccc(C(F)(F)F)c1`, the result was inactive.

On to `CNC(=O)O/N=C(/CSC)C(C)(C)C`, for which the compound was classed as inactive.

Regarding `NNC(N)=O`, the compound was called inactive.

Turning to `CCCCCCCCBr`, the compound was classed as inactive.

Regarding `CC[C@H](O)C(C[C@H](C)N(C)C)(c1ccccc1)c1ccccc1`, the outcome was inactive.

On to `C1CN2CCC1CC2`, for which the compound was classed as inactive.

On to `CCNc1nc(Cl)nc(NC(C)(C)C)n1`, for which the compound was called inactive.

Turning to `CC(C)(C)NC[C@H](O)c1ccc(O)cc1Cl`, the compound was called inactive.

For the compound `O=P(O)(O)CN(CP(=O)(O)O)CP(=O)(O)O`, the call was inactive.

As to `BrCC1CO1` (stereo not given), the compound was classed as inactive.

Regarding `CC[C@@H](CO)NC(=O)[C@@H]1C=C2c3cccc4[nH]cc(c34)C[C@H]2N(C)C1`, the result was inactive.

`CCCOC(=O)Cc1ccc(OCC(=O)N(CC)CC)c(OC)c1`: the result was inactive.

For `CN=CNc1ccc(C)cc1C`, the call was inactive.

With `OP(O)c1ccccc1`, the compound was classed as inactive.

In the case of `CC(=O)OCC1=C(C(=O)O)N2C(=O)[C@@H](N)[C@H]2SC1`, the activation (H2AX phosphorylation) is 0.102% [at 31.6 µM].

For the compound `COC(=O)[C@@H](N)CCCN/C(N)=N/[N+](=O)[O-]`, the result was inactive.

With `COc1cc(CCN)cc(OC)c1OC`, the compound was called inactive.

As for `c1cncc([C@@H]2CCCCN2)c1`, the compound was classed as inactive.

In the case of `COc1ccc(C=O)cc1O`, the call was inactive.
